Test results from the supplement of paper PMC3334620.
The full ranking holds about 33,000 sequences; the median of “E-score (-0.5 to 0.5)” is about -0.032, and the highest 2% start at about 0.36. This is one part of a sample in which the highest values are shown more often than they occur.

target: T1, Sko1 (UniProt Q02100); assay: PBM E-score (8-mer binding enrichment) (E-score (-0.5 to 0.5)); higher = stronger / more preferred TF binding; conditions: protein concentration: 200 nM; construct: GST-full length
T1 sequence: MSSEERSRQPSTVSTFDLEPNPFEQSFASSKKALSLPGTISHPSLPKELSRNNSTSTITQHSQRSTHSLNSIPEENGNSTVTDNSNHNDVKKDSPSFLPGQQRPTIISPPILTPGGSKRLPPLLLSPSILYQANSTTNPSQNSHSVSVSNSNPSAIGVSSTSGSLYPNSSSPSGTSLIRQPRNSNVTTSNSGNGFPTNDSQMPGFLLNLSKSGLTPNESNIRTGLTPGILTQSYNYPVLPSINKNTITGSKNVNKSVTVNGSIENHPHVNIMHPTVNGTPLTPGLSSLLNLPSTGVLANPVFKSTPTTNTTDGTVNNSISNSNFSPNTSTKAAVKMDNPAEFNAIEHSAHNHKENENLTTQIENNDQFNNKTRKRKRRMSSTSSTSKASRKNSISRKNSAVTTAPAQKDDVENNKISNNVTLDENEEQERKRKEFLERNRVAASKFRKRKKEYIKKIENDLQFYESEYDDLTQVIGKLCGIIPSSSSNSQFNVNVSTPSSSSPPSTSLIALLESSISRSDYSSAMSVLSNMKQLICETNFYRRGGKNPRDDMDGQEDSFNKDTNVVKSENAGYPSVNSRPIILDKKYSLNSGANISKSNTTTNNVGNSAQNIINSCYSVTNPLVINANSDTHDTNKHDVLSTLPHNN
How it was run: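 Masliner-normalised scans of fluorescent anti-GST signal were the basis for scoring. That signal came from GST-tagged yeast transcription factors applied at about 100-200 nM to double-stranded universal all-10-mer Agilent arrays on fresh or once-stripped slides. Each ungapped eight-base word, pooled with its reverse complement, received an E-score from the Universal PBM Analysis Suite.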

Sequence	PBM E-score
AAAACGTG	0.304
TATTACAA	0.221
ACGTAGGA	0.446
CGGTGACA	-0.0125
AGGTTGTA	0.15
AACGTCAA	0.424
ATCATACG	0.365
GTACATTA	0.295
AACGTTAC	0.321
CCGTCAGG	-0.0861
GGTAAATA	0.0846
ACTAACTA	-0.0162
GGTTGCCA	-0.215
AGTCATCC	-0.0488
CCATGGAG	-0.266
GGATCACC	-0.181
GGCGCGAA	-0.151
CTTTGGGC	-0.121
CTGCCCGC	-0.0733
ACGTAGCG	0.42
ATCTGGGA	-0.147
AGCACATA	0.0436

Sequence	PBM E-score
CCACGTGC	0.341
ATCAGTCA	0.119
GGTCATAC	0.021
GCTACGCA	0.294
TAGGGGGA	-0.251
GGTCAAAA	0.096
GTACGACA	0.326
CGTCATTC	0.482
CGTAGCAC	0.295
GCTAGCCC	-0.26
ATACGGAT	0.111
GAAACGTA	0.398
GTACGCAA	0.399
GATTACAC	0.0868
ACACCACG	0.063
ATAAGGAG	-0.159
AGGGCGAC	-0.2
ATCATCAC	0.334
ATAATACC	0.138
CGTGCGCA	0.205
TGCGTCAA	0.377
GGGACAAA	-0.0851

Sequence	PBM E-score
ATCATACC	0.171
GATCGTCA	0.321
ACTACGAC	0.181
TACCATCA	-0.0837
AAGCGTCA	0.353
TACGCGCA	0.209
ACGGTTTG	-0.104
ATATGACC	0.00457
AACTAACA	0.124
CGATGGGA	-0.0417
ACGCGTCA	0.436
ATGACATA	0.437
TTTTAAAA	0.233
TCACGTAA	0.472
GTAATATA	0.374
CTGGGCTA	-0.317
ACGCCATA	0.393
TAACGTAA	0.457
CGATGACG	0.482
ACGTGGAA	0.311
CAGTGACG	0.408
AACGTCCC	-0.0499

Sequence	PBM E-score
ATGACATC	0.44
ACTGCGTC	0.284
ACACGTTG	0.188
AAAACCGG	-0.128
ATCGTACG	0.282
ACGTTTTA	0.364
AACGTAAT	0.48
AGTCGTAT	0.0845
CGGTGGAA	-0.188
CCGATTAC	0.0359
GAACGTCC	0.117
CACGTGGA	0.315
CACGTGCA	0.329
GATCAGCA	-0.0416
ACGTGAAA	0.386
CCAGAGAA	0.0433
AGTAACAC	-0.0531
AGCTGTGG	-0.296
ATGGCAGG	-0.281
GAGTAATA	0.183
ACGTACAA	0.414
ACGTGTCC	0.318
